In PubChem BioAssay (Tox21) one finds outcome data, which are given here for 40 compounds.

Active and inactive are the calls of the source. The call rests on the fitted dose curve; in most records, active means well fitted curve in the direction sought with a large enough effect in the repeat runs; inconclusive means weak or mixed curves; inactive means flat fitted curve, though single readings scatter.

A short description of this assay: qHTS assay to test for compound auto fluorescence at 535 nm (green) in HepG2 cell free culture (AID 720686). The conditions noted are these: Cell-free medium, green autofluorescence 485/535 nm; series mostly up to 91.3 µM. An excerpt: U.S. Tox21 Program National Center for Advancing Translational Sciences [NCATS] NIH Chemical Genomics Center [NCGC] U.S. Environmental Protection Agency [EPA] National Institutes of Environmental Health Sciences [NIEHS] National Toxicology Program [NTP] U.S. Food and Drug Administration [FDA] Tox21 Assay Overview: Compound auto fluorescence often interferes with screening of the compound library against various biological targets and signaling pathways. Some of these compounds may have fluorophoric properties. Such properties may interfere with the assay outputs resulting in false positives and/or negatives. To decrease such complications and ensure the compound activities are relevant in terms of biological response, the Tox21 10K compound library was screened for auto fluorescence. From the fluorophores used as reporter signals in our screening assays, the auto fluorescence equivalencies of compounds against three fluorophores have been evaluated: Triamterene, Fluorescein and Rose Bengal sodium for blue, green and red fluorescence, respectively. The fluorescence intensities were measured using Excitation/Emission wavelengths at 405/460nm, 485/535nm and 540/590nm for blue, green and red labels, respectively. This assay includes the green fluorescence data.
Tox21 Assay Protocol Summary: 5 uL of culture medium (MEM containing 10% FBS) per well was dispensed into black wall/clear bottom 1536-well plates using a Multidrop Combi Dispenser (ThermoFisher Scientific, Waltham, MA). After 23 nL compound or DMSO vehicle was transferred into assay plate by a pintool work station (Kalypsys, San Diego, CA), fluorescence intensities in the assay plates were measured by an Envision (PerkinElmer, Shelton, CT) plate reader using three labels for measuring blue, green and red fluorescence at […] 460, 535 and 590nm respectively.
In general terms: Quantitative high-throughput screening tests each substance at several concentrations.
With `COc1ccc(C(CN(C)C)C2(O)CCCCC2)cc1` (stereo not given), the compound was classed as inactive.
In the case of `C[C@]12CCC(=O)C(O)=C1CC[C@@H]1[C@@H]2CC[C@]2(C)C(=O)CC[C@@H]12` it was “inactive”.
In the case of `Oc1ccc(-c2ccccc2)cc1` it was “inactive”; in that of `Cc1ccccc1[N+](=O)[O-]`, “inactive”.
In the case of `COP(=S)(OC)Oc1ccc([N+](=O)[O-])cc1` it was “inactive”; in that of `CCOP(=S)(OCC)O/N=C(\C#N)c1ccccc1`, “inactive”; in that of `CCCCNC(=O)n1c(NC(=O)OC)nc2ccccc21`, “inactive”.
With `CCOc1cc(Oc2ccc(C(F)(F)F)cc2Cl)ccc1[N+](=O)[O-]`, the outcome was inactive.
The result for `O=C(O)C(F)(F)C(F)(F)C(F)(F)C(F)(F)C(F)(F)C(F)(F)C(F)(F)F` reads “inactive”.
The result for `Oc1cc(Cl)c(Cl)cc1Cl` reads “inactive”; that for `CC1(C)C(C=C(Cl)Cl)C1C(=O)OC(C#N)c1cccc(Oc2ccccc2)c1` (stereo not given), “inactive”.
As for `C1=Cc2cccc3cccc1c23`, the compound was classed as inactive.
In the case of `CCCCCCOC(=O)c1ccccc1C(=O)OCCCCCC` it was “inactive”; in that of `Cc1cc(Cl)ccc1OCCCC(=O)O`, “inactive”.
In the case of `CCOCN(C(=O)CCl)c1c(C)cccc1CC` it was “inactive”; in that of `CCN(CC)C(=O)SCc1ccc(Cl)cc1`, “inactive”; in that of `NNC(N)=S`, “inactive”.
In the case of `CC(C)C(=O)OCC(C)(C)C(OC(=O)C(C)C)C(C)C` (stereo not given) it was “inactive”; in that of `CC(C)(OOC(C)(C)c1ccccc1)c1ccccc1`, “inactive”; in that of `O=C(Nc1ccc(Br)cc1)c1cc(Br)cc(Br)c1O`, “inactive”.
Turning to `CCCCN(CC)c1c([N+](=O)[O-])cc(C(F)(F)F)cc1[N+](=O)[O-]`, the result was inactive.
The result for `CN(C)c1ccc(C(=O)c2ccc(N(C)C)cc2)cc1` reads “inactive”; that for `Clc1nc(Cl)nc(Cl)n1`, “inactive”; that for `Cc1ccc(OP(=O)(Oc2ccc(C)cc2)Oc2ccc(C)cc2)cc1`, “inactive”.
Take `CCCCC(CC)COC(=O)c1ccc(C(=O)OCC(CC)CCCC)c(C(=O)OCC(CC)CCCC)c1` (stereo not given): the compound was called inactive.
The result for `CCN(CC)N=O` reads “inactive”.
With `c1ccc(N=Nc2ccccc2)cc1`, the compound was called inactive.
Consider `Oc1c(Cl)c(Cl)c(Cl)c(Cl)c1Cl`, for which the result was inactive.
In the case of `CC(C)Oc1cc(-n2nc(C(C)(C)C)oc2=O)c(Cl)cc1Cl` it was “inactive”.
Regarding `Nc1c(Cl)cc([N+](=O)[O-])cc1Cl`, the call was inactive.
`O=S(=O)(Oc1ccc(Cl)cc1)c1ccc(Cl)cc1`: the call was inactive.
For the compound `c1ccc(NNc2ccccc2)cc1`, the result was inactive.
The result for `C=CCN(CC=C)C(=O)C(Cl)Cl` reads “inactive”; that for `Cc1ccc2c(c1N)C(=O)c1ccccc1C2=O`, “inactive”.
Take `CCC(C)(c1ccc(O)cc1)c1ccc(O)cc1`: the outcome was inactive.
The result for `C#CCOS(=O)OC1CCCCC1Oc1ccc(C(C)(C)C)cc1` (stereo not given) reads “inactive”.
With `COP(=O)(OC)OC`, the call was inactive.
In the case of `CCCCCCCCC(=O)NCc1ccc(O)c(OC)c1` it was “inactive”; in that of `Cc1cc(C)cc(C)c1`, “inactive”; in that of `O=[N+]([O-])c1ccc(O)c([N+](=O)[O-])c1`, “inactive”.
